According to PubChem BioAssay AID504329 (Southern Research Specialized Biocontainment Screening …, 2011):
Hit rate of the full screen: of about 340,000 compounds, about 1,000 (0.29%) were called active. Cut-off read from the data, not from the text of the source: inconclusive = inhibition above about 27% without an active follow-up result; inactive = below that. The list is a sample of the results. Measured potencies and affinities stand elsewhere.

Test: NS1A inhibition, H1N1 influenza, cell based functional assay (AID 504329)
Details: percent inhibition, at 12.5 µM, active compounds read high

Compound	inhibition
Cc1ccccc1Nc1nc(-c2cccnc2)nc2ccccc12	-4.04% (inactive)
CCOc1ccccc1-n1c(O)c(C=NCCCn2ccnc2)c(=O)[nH]c1=O	3.36% (inactive)
CN1CCC(N(C)C(=O)c2ccccc2F)CC1	17.7% (inactive)
CN1CC2=Cc3ccccc3OC23Oc2ccccc2C=C3C1	3.84% (inactive)
O=C(CCCOc1ccccc1)Nc1cccc(S(=O)(=O)N2CCCCC2)c1	-17.5% (inactive)
CCN1CCN(C(=O)CS(=O)(=O)Cc2nc(-c3cccc(OC)c3)oc2C)CC1	-5.29% (inactive)
NC(=O)C1CCN(S(=O)(=O)Cc2ccccc2Cl)CC1	4.51% (inactive)
COc1ccc(CNC(=O)c2cc(C)nn2-c2ccccc2)cc1	0.54% (inactive)
COC(=O)c1ccc(Cn2nc(-c3ccccc3)ccc2=O)cc1	-6.12% (inactive)
O=C1OCC(c2ccccc2)=C1c1ccccc1[N+](=O)[O-]	-4.03% (inactive)
COCCn1ccc2c(OCC(=O)NCCc3ccccc3)cccc2c1=O	-4.46% (inactive)
Oc1ccc(F)c2cccnc12	3.59% (inactive)
COCc1ccc(O)c2ncccc12	2.78% (inactive)
Oc1ccc(Cl)c2cccnc12	-4.63% (inactive)
CCCOCc1ccc(O)c2ncccc12	-7.06% (inactive)
Cc1ccsc1C1CC(=O)NC2=C1C(=O)CC(C)(C)C2 (centres undefined)	-0.46% (inactive)
Cc1ccc(CNC(=O)C2CCC(=O)N(CCc3cccc(F)c3)C2)s1 (centres undefined)	11.3% (inactive)
O=C(Nc1c2c(nn1-c1cccc(Cl)c1)CS(=O)(=O)C2)c1ccc2c(c1)OCO2	0.57% (inactive)
Cc1nn(-c2ccc(F)cc2)c(Cl)c1/C=N/NC(=O)c1ccc(O)cc1	9.96% (inactive)
Cc1nn(-c2ccccc2)c(C)c1/C=N/NC(=O)c1cc(-c2ccccc2)n[nH]1	-0.6% (inactive)
Cc1ccc(-c2cc(C(=O)N/N=C/c3c(C)nn(-c4ccccc4)c3C)[nH]n2)cc1	11.2% (inactive)
Cc1nn(-c2ccccc2)c(C)c1/C=N/NC(=O)c1ccccc1O	6.87% (inactive)
Cc1nn(-c2ccccc2)c(C)c1/C=N/NC(=O)c1cc(O)cc(O)c1	-10.7% (inactive)
Cc1nn(-c2ccccc2)c(N2CCCC2)c1/C=N/NC(=O)c1cc2ccccc2cc1O	2.95% (inactive)

Compound	inhibition
COc1ccc(-c2nc(CS(=O)CC(=O)N3CCN(C)CC3)c(C)o2)cc1OC (centres undefined)	-3.22% (inactive)
COc1ccc(CCCc2nnc(SCC(=O)Nc3cc(C)c(C)cc3Br)o2)cc1	-5.67% (inactive)
O=C(CS(=O)(=O)Cc1ccccc1)N1CCN(C(=O)c2ccco2)CC1	-6.89% (inactive)
Cc1ccc(S(=O)(=O)N/N=C(\c2ccccc2)c2cccnc2)cc1	-2.16% (inactive)
CNc1c([N+](=O)[O-])cnn1-c1ccccc1Cl	-8.09% (inactive)
COc1ccccc1-n1cc2c([N+](=O)[O-])cc([N+](=O)[O-])cc2n1	41.1% (inactive)
COc1ccc(C(=O)Nc2nc(-c3ccc([N+](=O)[O-])cc3)c(-c3ccc(OC)cc3)s2)cc1	-6.06% (inactive)
Nc1nn(-c2ccccc2)nc1C(=O)OCc1ccccc1F	1.7% (inactive)
CC(=O)c1sc(NC(=O)c2ccc(Cl)cc2)nc1C	0.95% (inactive)
CC1CN(c2ccc([N+](=O)[O-])cc2C(=O)N2CCOCC2)CC(C)N1 (centres undefined)	-4.9% (inactive)
CC(=O)Nc1cccc(NC(=O)CSc2nnc3ccc(-c4cccnc4)nn23)c1	2.74% (inactive)
CC1(C)Nc2ccc(O)cc2-c2c1ssc2=S	19% (inactive)
CCOc1ccc2c(c1)-c1c(ssc1=S)C(C)(C)N2	21.5% (inactive)
CC1CCCN(C(=O)CNC(=O)c2cccs2)C1 (centres undefined)	-11.6% (inactive)
O=Cc1ccc(Cl)c(Cl)c1	-13.3% (inactive)
COc1ccc(C)cc1NCC(=O)Nc1ccc(C(C)(C)C)cc1	-0.26% (inactive)
O=C(CSc1nccc2ccccc12)N1CCN(c2ccccn2)CC1	9.51% (inactive)
O=C(COc1cccc2ccccc12)N1CCN(c2ccccn2)CC1	0.39% (inactive)
Cc1cccc(OCC(=O)NCC(=O)N/N=C/c2cc(Br)ccc2OCc2ccccc2)c1	9.61% (inactive)
COc1ccc(C(CCN2CCN(c3ccccc3)CC2)c2c(O)cc(OC)cc2OC)cc1 (centres undefined)	15.3% (inactive)
COc1cc(OC)c2ccc(=O)oc2c1C(CCN1CCCCC1)c1ccc(N(C)C)cc1 (centres undefined)	9.04% (inactive)
COc1cc(O)c(C(CCN2CCCC2)c2ccc(N(C)C)cc2)c(OC)c1 (centres undefined)	26.1% (inactive)
COc1cc(OC)c2ccc(=O)oc2c1C(CCN1CCCC1)c1ccc(N(C)C)cc1 (centres undefined)	21.8% (inactive)
NC(=O)CCN1CCN(C(=O)c2ccc3nc(Cc4cccc(Cl)c4)oc3c2)CC1	-5.64% (inactive)

Compound	inhibition
CCOC(=O)c1c(NC(=O)COC(=O)Cc2n[nH]c(=O)c3ccccc23)sc(C(=O)N(C)C)c1C	-4.28% (inactive)
CCCOc1ccc(/C=N/Nc2ccc(C(=O)O)cc2)c(OCCC)c1	10.8% (inactive)
CCOc1ccccc1/C=N/Nc1ccccc1[N+](=O)[O-]	28.9% (inactive)
COc1ccccc1/C=N\Nc1ccccc1[N+](=O)[O-]	9.18% (inactive)
O=[N+]([O-])c1ccc(N/N=C/c2c[nH]c3ccccc23)cc1	7.03% (inactive)
O=[N+]([O-])c1ccccc1N/N=C\c1ccccc1Cl	1.01% (inactive)
CCCOc1ccc(/C=N/Nc2ccccc2[N+](=O)[O-])c(O)c1	3.15% (inactive)
Cc1cccc(NC(=O)Cn2nc(-c3ccco3)ccc2=O)c1C	0.81% (inactive)
COC(C[C@H](O)C[C@@H](O)[C@H](C)OCc1ccccc1)OC	-2.93% (inactive)
CCCCOCCCNC(=S)Nc1ccc(S(=O)(=O)N2CCOCC2)cc1	0.29% (inactive)
CCCCC1=C(C(=O)OCC)C(C(=O)OCC)Oc2ccccc21 (centres undefined)	-8.03% (inactive)
COc1ccc(CN(CC(=O)NCc2ccccc2)C(=O)CCC(=O)Nc2ccccn2)cc1	-6.86% (inactive)
C/C=C(\C)CN1CCC(n2nccc2NC(=O)CCCc2ccccc2)CC1	-5.21% (inactive)
CCCN(CC(=O)Nc1ccccc1C)C(=O)c1ccc(=O)n(Cc2ccccc2)n1	5.93% (inactive)
CN(C)N1C(N)=C(C#N)C(c2cccnc2)C2=C1CCCC2=O (centres undefined)	0.98% (inactive)
COc1ccc(Cl)cc1NS(=O)(=O)c1cn(C)nc1C	-6.95% (inactive)
Cc1c(C)n(Cc2ccccc2)c2ccc(C(=O)OCCN(C)C)cc12	18.7% (inactive)
Cc1c(C)n(CCN(C)C)c2ccc(C(=O)OCCN(C)C)cc12	-4.19% (inactive)
Cc1ccc(C)c(-n2cc(CNCCCn3cccn3)c(-c3ccccc3)n2)c1	-27.8% (inactive)
CCn1ccnc1CN(C)Cc1cn(-c2cc(C)ccc2C)nc1-c1ccccc1	7.7% (inactive)
CCOC(=O)C1(C(=O)OCC)NC(=O)CC1C (centres undefined)	1.41% (inactive)
O=C(N/N=C/c1ccc2ncccc2c1)c1cc(-c2cccs2)nc2ccccc12	-4.78% (inactive)
NNC(=O)c1cc(-c2cccs2)nc2ccccc12	25.3% (inactive)
C/C(=N\NC(=O)c1cc(C)nc2ccccc12)c1ccncc1	7.15% (inactive)

Compound	inhibition
C/C(=N\NC(=O)c1cc(C)nc2ccccc12)c1ccco1	-1.27% (inactive)
COc1ccc(CC(=O)Nc2nc(-c3ccncc3)cs2)cc1	3.49% (inactive)
Cc1nn(-c2ccccc2)c(N2CCCC2)c1/C=N/NC(=O)c1ccccc1O	-10.1% (inactive)
O=C(Oc1ccc(/C=N/NC(=O)c2ccccc2O)cc1)c1ccccc1	1.64% (inactive)
CCOC(=O)C1CCCN(C(=O)C2CCN(Cc3nc(-c4ccc(Cl)cc4)oc3C)CC2)C1 (centres undefined)	-0.69% (inactive)
COC(=O)c1ccc(COc2ncnc3ccccc23)o1	2.36% (inactive)
CC1=C/C(=C(\c2ccc(O)c(C)c2)c2ccccc2S(=O)(=O)O)C=CC1=O	-2.96% (inactive)
CC1=C/C(=C(/c2ccc(O)c(C)c2)c2ccccc2S(=O)(=O)O)C=CC1=O	12.6% (inactive)
O=[N+]([O-])c1ccc(N2CCOCC2)c([N+](=O)[O-])c1	4.03% (inactive)
O=[N+]([O-])c1ccc([N+](=O)[O-])c(Nc2ccc(N3CCOCC3)cc2)c1	-0.167% (inactive)
NC(=O)c1ccccc1N/C=C/C(=O)c1ccccc1	1.83% (inactive)
COc1ccc(Cn2c(=O)[nH]c3cc(C(=O)N4CCN(c5ccc(OC)cc5)CC4)ccc3c2=O)cc1	-8.57% (inactive)
Cc1ccc(NC(=O)COC(=O)Cn2ccc(C(F)(F)F)n2)cc1Cl	0.4% (inactive)
CCN=c1scc(-c2ccco2)n1/N=C/c1ccc(OC)c(O)c1	28.8% (inactive)
CN=c1scc(-c2ccco2)n1/N=C/c1ccc(O)c(O)c1	19.1% (inactive)
CN(CC(=O)Nc1ccccc1Cl)C(=O)C1CCN(C(=O)c2ccc(F)cc2)CC1	-9.67% (inactive)
Cc1cc(C(=O)Nc2cccc(S(=O)(=O)N3CCOCC3)c2)c2ccccc2n1	-7.61% (inactive)
O=C(Cc1ccccc1)N/N=C/c1cc(Br)cc(Br)c1O	-3.61% (inactive)
O=C(C[n+]1ccccc1)N/N=C/c1cc(Br)ccc1F	2.1% (inactive)
O=C(C[n+]1ccccc1)N/N=C/c1ccc(Br)cc1	3.75% (inactive)
COc1ccc(Br)cc1/C=N/NC(=O)C[n+]1ccccc1	-3.17% (inactive)
O=S(=O)(NN1CCOCC1)c1ccc(Br)cc1	-5.55% (inactive)
